# Laboratory results taken from PubChem BioAssay AID1273 (Columbia University Molecular Screening Center, 2008).
# Out of some 130,000 compounds screened, about 1,200 (0.92%) were called active.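 How the source made its calls: active means inhibition above the mean plus 3 SD, with well images judged a real hit on visual review (cut at about 60% in these data, passing the limit was not always enough); inconclusive means inhibition over the cutoff but images rejected on review; inactive means inhibition not above the cutoff.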 For the sample, actives were picked, then their nearest neighbours and some compounds at random.
# Test: insulin gene promoter suppression in islet cells – imaging, TRM-6 cells (human fetal islet line), eGFP reporter, cell count, primary screen (AID 1273;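 on normalized cell count: cells exposed to compound for 48 h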)
# Conditions: at 2 µM, reporter expression induced with tamoxifen; inhibition: stronger effect = higher value; normalized cell count: measured here: cell count, toxicity
Compound,inhibition,normalized cell count [%]
COc1ccc2oc(=O)c(C(=O)N3CCCC3)cc2c1,44.4% (inactive),107
CCOC(=O)CSc1nc(C)cc2c1C(=O)OC2,28.6% (inactive),94.5
Cc1ccc(CNC(=O)CCNS(=O)(=O)c2ccc(Br)s2)cc1,37.5% (inactive),94.3
CC(C(=O)NC1CCCC1)N(c1ccc(Oc2ccccc2)cc1)S(C)(=O)=O (centres undefined),-15.8% (inactive),67.6
CCCN(CC(=O)Nc1ccccc1C)C(=O)c1cc(=O)[nH]c2ccccc12,-38.5% (inactive),49.2
Cc1cc(NC(=O)CSc2nc3ccccc3n2CC(C)C)no1,-41.7% (inactive),96.4
C#CCOCCOCCOCCNc1nc(N2CCN(C(=O)[C@H](C(C)C)n3cc(CCO)nn3)CC2)nc(N2CCN(C(=O)[C@H](C(C)C)n3cc(CCO)nn3)CC2)n1,50% (inactive),117
Cc1onc(-c2ccccc2)c1C(=O)N1CCOCC1,-90% (inactive),78.8
Cc1ccc(N(C(=O)Cc2cccs2)C2C=CS(=O)(=O)C2)cc1Cl (centres undefined),15% (inactive),128
Cc1ccc(O)c(-c2cc(C(=O)NCc3ccccc3)[nH]n2)c1,7.14% (inactive),81.6
Cc1ccccc1NC(=O)Cn1c(=O)n(CC2CCCO2)c(=O)c2ccccc21 (centres undefined),13.3% (inactive),106
COc1cccc(NC(=O)C2CCCN2C(=O)OCc2ccccc2)c1 (centres undefined),-34.4% (inactive),106
CCCCc1nnc(NC(=O)CSc2nc(N)cc(=O)[nH]2)s1,12.5% (inactive),93.7
O=c1c([N+](=O)[O-])cccn1Cc1ccc(F)cc1Cl,73.3% (active),83.1
CCCN(C(=O)CSc1nnnn1C)c1c(N)n(Cc2ccccc2)c(=O)[nH]c1=O,-90.9% (inactive),30.3
COc1cc(NC(=O)COC(=O)c2cnc(C)cn2)c(C)cc1[N+](=O)[O-],27.3% (inactive),90.4
Cc1ccc(C(=O)Cn2cccn2)cc1,-62.5% (inactive),90.7
Cc1ccc(S(=O)(=O)Cc2cc(-c3ccc(Cl)cc3)no2)cc1,25% (inactive),128
COc1ccc(S(=O)(=O)Nc2c(C)n(C)n(-c3ccccc3)c2=O)cc1,22.7% (inactive),104
O=C(c1snnc1-c1ccccc1)N1CCOCC1,-30.2% (inactive),64.9
CCOC(=O)c1c(C)[nH]c(C2=NNC(=NC(C)COC)SC2)c1C (centres undefined),31.2% (inactive),87.8
C=C(Br)Cn1c(CCCC)nc2ccccc21,85.7% (active),72.7
Cc1ccc(C(=O)/C=C/c2c(C)nn(-c3ccccc3)c2Cl)cc1,-16.7% (inactive),102
COc1cccc(NC(=O)CS(=O)(=O)c2cn(CC(=O)N3CCOCC3)c3ccccc23)c1,-16.7% (inactive),88.8
Fc1ccccc1/C=C1\CCCC2=C1Nc1ncnn1C2c1ccccc1F (centres undefined),86.1% (active),102
COC(=O)c1nc(NC(=O)c2ccc(F)cc2)n[nH]1,28.6% (inactive),129
CCC(=O)c1cc2c(cc1NC(=O)c1cccs1)OCCO2,80% (active),106
